DT40 TDP1 no CPT = qHTS for Inhibitors of human tyrosyl-DNA phosphodiesterase 1 (TDP1): qHTS in cells in absence of CPT; hit rate 15% among 420,000; Potency, µM (doses to about 46.2 µM), for inactives: top-dose activity change, negative = growth inhibition, hits mostly inhibitors; DT40 Tdp1-/- hTDP1 cells, no CPT, ATP luminescence, 48 h; note: nearly all actives have a fitted effect of over 55% in size
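DT40 Tdp1-/-;hTDP1 cells, no CPT (DMSO vehicle only), 400 cells/well; compounds pin-transferred; ≥48 hr, 37 °C; CellTiter-Glo 30 min RT dark, luminescence read.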
ELG1 DNA repair = blocks ELG1-dependent DNA repair in HEK293T cells | HEK293T ELG1-luciferase reporter, luminescence, 16 h; DNA damage induced by 5-fluorouridine | hit rate 2.3% among 330,000 | Potency, µM (highest dose often 46.1 µM), without a hit: top-dose activity change, negative = inhibition, actives largely listed as inhibitors; note: nearly all actives have a fitted effect of over 55% in size
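HEK293T cells expressing luciferase-tagged ELG1 (2,000/well) received 5-Fluorouridine plus compound or DMSO for 16 hr at 37 °C. Luciferase was read by ONE-Glo luminescence after 30 min at room temperature.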
ALOX12 inh = ALOX12 (human) lipoxygenase inhibition; P18054; purified 12hLO, xylenol orange hydroperoxide absorbance; Potency, µM (doses to about 108 µM), without a hit: top-dose activity change, negative = inhibition, usual class: inhibitors; hit rate 1.1% among 580,000; AID 1671190
Target sequence (P18054 whole entry, looked up): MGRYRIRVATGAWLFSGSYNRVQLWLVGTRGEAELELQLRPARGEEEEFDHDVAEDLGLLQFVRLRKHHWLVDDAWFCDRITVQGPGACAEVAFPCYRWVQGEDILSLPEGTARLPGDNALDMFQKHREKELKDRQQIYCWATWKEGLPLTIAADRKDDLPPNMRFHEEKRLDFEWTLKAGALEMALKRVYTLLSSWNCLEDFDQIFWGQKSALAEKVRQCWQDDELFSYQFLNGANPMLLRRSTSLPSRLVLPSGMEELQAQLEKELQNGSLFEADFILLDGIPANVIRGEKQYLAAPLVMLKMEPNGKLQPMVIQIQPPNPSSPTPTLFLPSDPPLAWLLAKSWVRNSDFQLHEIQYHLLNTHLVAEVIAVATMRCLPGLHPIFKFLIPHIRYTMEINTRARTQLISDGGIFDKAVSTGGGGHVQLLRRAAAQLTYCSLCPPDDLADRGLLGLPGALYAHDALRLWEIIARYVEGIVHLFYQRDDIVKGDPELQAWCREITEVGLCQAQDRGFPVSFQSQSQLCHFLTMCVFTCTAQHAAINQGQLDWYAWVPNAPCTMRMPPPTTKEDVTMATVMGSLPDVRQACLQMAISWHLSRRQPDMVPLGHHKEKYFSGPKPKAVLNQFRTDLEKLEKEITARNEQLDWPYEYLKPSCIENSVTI
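Purified human 12hLO (150 nM final) in 25 mM Hepes, 0.01% Triton X-100, pH 7.0 was preincubated 15 min at room temperature with compound. Then 40 uM arachidonic acid was added, 30 min. Hydroperoxide was read by Fe-XO absorbance ratio 573/405 nm.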
VP16 counter = Gal4-VP16 reporter inhibition counter-screen | AID 2546 | Potency, µM (series often up to 53.6 µM), without a hit: at the highest dose activity, negative = inhibition, most hits filed as inhibitors | Drosophila S2 Gal4-VP16 UAS-luciferase, luminescence, 20 h | hit rate 3.5% among 310,000;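 note: Gal4-VP16 expression switched on by copper sulfate through the metallothionein promoter; nearly all actives have a fitted effect of over 50% in size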
DT40 TDP1 CPT = DT40-hTDP1 cell growth loss with CPT. AID 686979. Potency, µM (highest dose often 46.2 µM), without a hit: top-dose activity change, negative = growth inhibition, usual class: inhibitors. chicken DT40 Tdp1-/-;hTDP1 cells + 20 nM CPT, ATP luminescence, 48 h. hit rate 12% among 420,000; note: nearly all actives have a fitted effect of over 55% in size
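Cell growth measured by CellTiter-Glo luminescence after a minimum 48 h, 37 C compound exposure with 20 nM CPT in Tdp1-knockout DT40 cells stably expressing hTDP1, seeded 400/well; qHTS titration format.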
RORg inh = ROR gamma (mouse) transcription inhibition | hit rate 5.4% among 310,000 | P51450 | Drosophila S2 Gal4-RORgamma UAS-luciferase reporter, 20 h | Potency, µM (doses to about 53.6 µM), for inactives: at the top dose activity change, negative = inhibition, hits mostly inhibitors; note: nearly all actives have a fitted effect of over 60% in size
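Drosophila S2 cells stably expressing Gal4-DBD/mouse RORγ fusion under metallothionein promoter plus UAS-luciferase; compound 1 h, then 700 uM CuSO4 induction for 20 h at ambient temperature; inhibition read as reduced luminescence.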
Starred values were filed as active, the others as inactive; ? = inconclusive; . = not tested or not shown; [ ] = another dose, or the depositor's remark. The list is not random: actives were taken first. Their share in the collection is about 15%. Calls come from the whole dose curve; as a rule, active = well fitted curve in the direction sought with a large enough effect; inconclusive = small, poorly fitted or top-dose-only effect, or another doubt; inactive = no such curve, though single readings can be large; an effect the other way counts as inactive or inconclusive. % is set by controls: 0 for no effect and ±100 for the full control effect; potency is the fitted concentration of half-maximal effect.

SMILES	DT40 TDP1 no CPT	ELG1 DNA repair	ALOX12 inh	VP16 counter	DT40 TDP1 CPT	RORg inh
CCOC(=O)c1c(NC(=O)CN2CCC(C)CC2)sc2c1CC(C)(C)OC2	.	.	4%	.	.	.
Cc1ccccc1C(=O)NNC1=NCCC1	-1%	8%	15%	14µM*	-2%	13µM*
Cc1ncc(CN2CCN(C(=O)c3cccn3C3CC3)CC(O)C2)[nH]1 (stereo not given)	.	.	75%	.	.	.
Cc1cccc(N2CCN(C(=O)Cn3ncc4c([nH]c5ccccc54)c3=O)CC2C)c1 (stereo not given)	15µM*	.	?	.	?	.
COC(=O)COc1c(Br)cc(/C=C2/NC(=O)NC2=O)cc1Br	.	.	34%	.	.	.
CCOC(=O)c1c(C)[nH]c(C(=O)OC(C)C(=O)Nc2ccccc2OC)c1C (stereo not given)	?	?	14%	-8%	16µM*	-17%
Cc1cc(NCCCO)n2nc(-c3cccs3)cc2n1	3%	?	5%	-5%	27%	2%
Cc1cc(C)cc(NC(=S)N2CCN(c3ncccn3)CC2)c1	?	-5%	-5%	?	-7%	14µM*
COc1cncc(CN2CCC3(CC2)COCCN3C(=O)OCc2ccccc2)c1	.	.	34%[176 µM]	.	.	.
Cc1ccc(-c2cccc(-c3cc(=O)oc4ccc(C(C)(C)C)cc34)c2)cc1	23µM*	6%	5%	-1%	?	2%
Cc1cc(-n2c(C)nc3ccccc3c2=O)ccc1NC(=O)c1ccccc1[N+](=O)[O-]	16µM*	.	-19%	.	18µM*	.
COCCCNC(=O)c1ccccc1-c1ncc(-c2ccccc2F)o1	.	.	-9%	.	.	.
CCOC(=O)Nc1oc2ccccc2c(=O)c1CN1CCOCC1	?	10µM*	3%	1%	-21%	30%
COc1ccccc1N1CCN(CC(O)COc2ccc(C)c(C)c2)CC1 (stereo not given)	-22%	-1%	0%	2%	?	13%
CC(NC(=O)C1CC1C)c1ccc2c(c1)CCCC2 (stereo not given)	.	.	-44%	.	.	.
CCOc1ccc(OCC)c(NC(=O)CN2CCC(NC(=O)c3cccc(F)c3)CC2)c1	16µM*	0%	-16%	-20%	23µM*	12%
CN(NS(=O)(=O)c1ccc(Cl)cc1)c1nc(C(F)(F)F)nc2ccccc12	13%	23µM*	1%	?	-1%	?
CC(=O)Nc1ccc2c(=O)n(-c3ccccc3)sc2c1	3.3µM*	.	1µM*	.	2.6µM*	.
CC1CCc2c(sc3nnn(CC(=O)Nc4c(C(C)C)cccc4C(C)C)c(=O)c23)C1 (stereo not given)	15µM*	.	-23%	.	?	.
O=C(NCc1ccccn1)C1CCCN(C(=O)c2cccc(C(F)(F)F)c2)C1 (stereo not given)	.	.	44%	.	.	.
Cc1cc(C(=O)CN2C(=O)NC(C)(c3ccc(F)c(F)c3)C2=O)c(C)n1C1CC1 (stereo not given)	5.8µM*	.	4%	.	7.3µM*	.
COc1nc(C)cc(C)c1S(=O)(=O)c1ccccc1	-2%	-4%	-15%	2%	0%	-19%
O=C(COc1ccc(Br)cc1Cl)NC1CCCCC1	?	?	-1%	?	-12%	-8%
Cc1cccc(NC(=O)c2ccc(OCc3c(C)noc3C)cc2)n1	13µM*	-1%	19%	.	?	.
O=C(NCc1ccc2c(c1)OCO2)c1ccc2c(c1)N(C(=O)c1ccc(F)cc1)CC2	.	.	11%	.	.	.
Nc1ccc(C(c2ccc(N)cc2)c2ccc(O)cc2)cc1	.	.	8%	.	.	.
O=C(CCN1CCN(c2ccccc2)CC1)N/N=C/c1ccccc1O	-118%	?	0%	6.3µM*	?	2µM*
O=C(Oc1ccccc1Cl)c1ccccc1OCc1ccc(Cl)cc1	.	.	-15%	.	.	.

Source: PubChem
